This note sets out measurements from PubChem BioAssay (NCI).

Among the test systems are HCT-15 colon; HT29 colon; SNB-75 CNS; SNB-19 CNS; U251 CNS; PC-3 prostate; SK-MEL-5 melanoma; UACC-62 melanoma; LOX IMVI melanoma; SK-MEL-28 melanoma.
What all share (assay): NCI-60 one-dose screen, 48 h (100 = growth as untreated, 0 = no growth, -100 = all killed)
Conditions in all cases: 10 µM unless noted

The panel holds about 83,000 compounds, 20% with a hit somewhere; the sample as a whole holds those more often.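 Note: values are percent growth. 100 is the growth of untreated cells, values between 100 and 0 indicate rising inhibition; between -100 and 0 indicates cell death.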 Unmarked numbers belong to inactive results. Calls of active or inactive are those of the source. The calls were made as follows: active = growth percent below 10; inactive = the rest.

In the case of `COc1cc(/C=C2/Oc3cc4occc4c(OC)c3C2=O)ccc1OCC(=O)Nc1ccncc1`, the growth was 112% with HCT-15 colon; 104% in the experiment on HT29 colon; 96.5% in the experiment on SNB-75 CNS; 106% in the experiment on SNB-19 CNS; 108% in the experiment with U251 CNS; 95.5% in the experiment with PC-3 prostate. For the same molecule, the growth is 100% in the experiment on SK-MEL-5 melanoma, 93.5% in the experiment with UACC-62 melanoma and 99.5% with LOX IMVI melanoma.

Regarding `CC(C)(C)OC(=O)NCc1cccc(N=C=S)c1`, the growth in the experiment on HCT-15 colon is 38.9%; in the experiment with HT29 colon, 37.6%; in the experiment on SNB-75 CNS, 40.7%; in the experiment with SNB-19 CNS it was 77.1%; in the experiment on U251 CNS, 58.3%; with PC-3 prostate it was 51.2%. Also, the growth in the experiment on SK-MEL-5 melanoma is 49.2%; in the experiment on UACC-62 melanoma it was 14.2%; in the experiment on LOX IMVI melanoma it was 24.4%; with SK-MEL-28 melanoma, 23.1%.

With `O=C1OC(c2ccc(-c3ccccc3)cc2)=C/C1=C/C=C/c1ccccc1`, the growth is 109% in the experiment on HCT-15 colon; 113% with HT29 colon; 92.4% with SNB-75 CNS; 99.1% in the experiment with SNB-19 CNS; 100% in the experiment with U251 CNS; 105% in the experiment with PC-3 prostate. For the same molecule, the growth is 106% in the experiment with SK-MEL-5 melanoma, 96.8% in the experiment on UACC-62 melanoma and 99.3% with LOX IMVI melanoma.

In the case of `O=C(Nc1cccc(-n2ccc3c(NC(=O)c4ccccc4)nccc32)c1)c1cc(N2CCOCC2)cc(C(F)(F)F)c1`, the growth was 3.17% (active) with HCT-15 colon; -22.6% (active) in the experiment with HT29 colon; 39.2% in the experiment with SNB-75 CNS; 26.3% in the experiment with SNB-19 CNS; 4.89% (active) in the experiment with U251 CNS; 27.9% in the experiment on PC-3 prostate. Also, the growth was -74.7% (active) in the experiment on SK-MEL-5 melanoma, 17.5% in the experiment with UACC-62 melanoma and 9.47% (active) in the experiment with LOX IMVI melanoma.

Consider `NS(=O)(=O)c1ccc(CCN2C(=O)/C(=C\c3ccc(Cl)cc3)C=C2c2ccc(Oc3ccccc3)cc2)cc1`, for which the growth in the experiment with HCT-15 colon is 64.8%; with HT29 colon, 65.4%; in the experiment on SNB-75 CNS, 77.9%; with SNB-19 CNS, 80.3%; in the experiment on U251 CNS it was 74.5%; with PC-3 prostate it was 38.6%. In addition, the values for the growth in the experiment with SK-MEL-5 melanoma, in the experiment with UACC-62 melanoma and in the experiment on LOX IMVI melanoma were 77.4%, 68.8% and 81%, respectively.

Regarding `Cc1cccc[n+]1CCC[n+]1ccccc1C`, the growth was 96.7% with HCT-15 colon; 94.1% in the experiment with HT29 colon; 103% in the experiment with SNB-75 CNS; 111% with SNB-19 CNS; 101% in the experiment on U251 CNS; 95.4% with PC-3 prostate. Moreover, the growth was 101% in the experiment with SK-MEL-5 melanoma, 109% in the experiment on UACC-62 melanoma and 96.9% with LOX IMVI melanoma.

For the molecule `CC1(C)CC(=O)C2=C(C1)OC1=C(C(=O)CC(C)(C)C1)C2c1ccc(OCc2cn(-c3ccc(F)cc3F)nn2)cc1`, the growth was 105% in the experiment with HCT-15 colon; 96.9% in the experiment with HT29 colon; 104% with SNB-75 CNS; 99.9% in the experiment with SNB-19 CNS; 91.7% in the experiment with U251 CNS; 77.7% with PC-3 prostate. The growth is 58.4% in the experiment on SK-MEL-5 melanoma, 58.6% with UACC-62 melanoma and 97.7% in the experiment on LOX IMVI melanoma.

For `O=C1CCC(=O)N1C1CCCCC1`, the growth is 112% in the experiment on HCT-15 colon; 112% in the experiment on HT29 colon; 88.5% in the experiment on SNB-75 CNS; 99.9% in the experiment on SNB-19 CNS; 107% in the experiment with U251 CNS; 99.8% with PC-3 prostate. In addition, the growth in the experiment with SK-MEL-5 melanoma was 96.8%; in the experiment with UACC-62 melanoma, 97.7%; in the experiment on LOX IMVI melanoma, 98.4%.

Regarding `COc1ccc(Cn2cc3c(c2-c2cc(OC)c(OC)c(OC)c2)CCc2c(CO)noc2-3)cc1`, the growth in the experiment with HCT-15 colon was 17.6%; in the experiment on HT29 colon, 8.14% (active); in the experiment with SNB-75 CNS it was 40%; in the experiment with SNB-19 CNS, 30.2%; in the experiment on U251 CNS it was 11.2%; with PC-3 prostate, 26.5%. Further, the growth is 5.04% (active) in the experiment with SK-MEL-5 melanoma, 12.7% with UACC-62 melanoma, 30.6% in the experiment with LOX IMVI melanoma and 54% in the experiment on SK-MEL-28 melanoma.

Regarding `O=C(NCCNc1nccc(-c2c(-c3cccc(O)c3)nc3sccn23)n1)c1ccccc1`, the growth was 88.4% with HCT-15 colon; 65.4% in the experiment with HT29 colon; 54.4% in the experiment on SNB-75 CNS; 91.1% with SNB-19 CNS; 61.9% in the experiment with U251 CNS; 68.5% in the experiment on PC-3 prostate. Also, the growth was 40.2% in the experiment on SK-MEL-5 melanoma, 0.903% (active) with UACC-62 melanoma and 23.2% in the experiment with LOX IMVI melanoma.

For the molecule `COC(=O)c1oc2c(C(C)=O)c(OCCCN(C)C)ccc2c1C`, the growth with HCT-15 colon was 99.6%; with HT29 colon it was 69.1%; in the experiment on SNB-75 CNS it was 91.3%; in the experiment with SNB-19 CNS, 103%; with U251 CNS, 99.5%; in the experiment with PC-3 prostate, 88.9%. In addition, the growth was 103% in the experiment with SK-MEL-5 melanoma, 98.8% in the experiment on UACC-62 melanoma, 95% in the experiment on LOX IMVI melanoma and 110% in the experiment on SK-MEL-28 melanoma.

As to `COc1cc(NC(=O)c2cc(OC)c3ccn(C)c3c2)cc2c1C[C@]1(C)CC[C@@H](O)C(C)(C)[C@H]1O2`, the growth in the experiment with HCT-15 colon is 58.1%; with HT29 colon it was 61.7%; with SNB-75 CNS, 42.2%; in the experiment with SNB-19 CNS, 72.9%; with U251 CNS, 43.1%; in the experiment with PC-3 prostate, 41.7%. Further, the growth in the experiment on SK-MEL-5 melanoma was 42%; in the experiment with UACC-62 melanoma, 53.5%; in the experiment on LOX IMVI melanoma, 19.9%.

Turning to `CC1OC(n2c3ccccc3c3c4c(c5c6ccccc6[nH]c5c32)C(=O)N(CCN[C@@H]2CCC[C@H]2N)C4=O)CC(O)C1O` (stereo not given in full), the growth in the experiment with HCT-15 colon is 70.2%; with HT29 colon, 0.0923% (active); with SNB-75 CNS it was 12.5%; in the experiment with SNB-19 CNS, 14.8%; in the experiment on U251 CNS it was 7.39% (active); with PC-3 prostate, 9.72% (active). Moreover, the growth with SK-MEL-5 melanoma was -48.6% (active); with UACC-62 melanoma, 17.9%; in the experiment on LOX IMVI melanoma it was 0.411% (active); with SK-MEL-28 melanoma, 45.3%.

`C=CCn1c(SCC(=O)Nc2ccc(/C(C)=N\O)cc2)nnc1-c1cc(-c2ccc(OC)cc2)nc2ccccc12`: the growth with HCT-15 colon is 36.3%; in the experiment with HT29 colon it was 42%; with SNB-75 CNS, 57.4%; with SNB-19 CNS, 44.5%; with U251 CNS, 29.8%; in the experiment on PC-3 prostate, 29.9%. Moreover, the growth with SK-MEL-5 melanoma was 36.4%; in the experiment with UACC-62 melanoma, 37.7%; in the experiment with LOX IMVI melanoma it was -65.4% (active).
